# Results reported in PubChem BioAssay AID1851 (National Center for Advancing Translational Sciences (NCATS), 2009).
# Where “and” joins values, the source holds several entries; their conditions need not be identical. Equal entries are not always repeated. The whole screen tested about 16,000 compounds, of which about 2,600 (16%) were called active. Inconclusive results (about 20%) are left out. Calls follow the shape of the dose curve; as a rule, active = well fitted curve in the direction sought with a large enough effect; inconclusive = small, poorly fitted or top-dose-only effect, or effect the other way; inactive = no such curve, though single readings can be large or run the other way. Shown is part of a subset that was picked to be rich in actives.
# Target: Cytochrome P450 2D6 (Homo sapiens) (UniProt P10635)
# Experiment: Cytochrome panel assay with activity outcomes
# Settings: recombinant CYP, pro-luciferin dealkylation, luminescence, p450-cyp2d6; series mostly up to 57.1 µM; activity, negative = inhibition: at the top concentration
# % is scaled to controls: 0 for no effect and ±100 for the full control effect.
# Cytochrome P450 2D6 (Homo sapiens), sequence (P10635 whole entry, looked up): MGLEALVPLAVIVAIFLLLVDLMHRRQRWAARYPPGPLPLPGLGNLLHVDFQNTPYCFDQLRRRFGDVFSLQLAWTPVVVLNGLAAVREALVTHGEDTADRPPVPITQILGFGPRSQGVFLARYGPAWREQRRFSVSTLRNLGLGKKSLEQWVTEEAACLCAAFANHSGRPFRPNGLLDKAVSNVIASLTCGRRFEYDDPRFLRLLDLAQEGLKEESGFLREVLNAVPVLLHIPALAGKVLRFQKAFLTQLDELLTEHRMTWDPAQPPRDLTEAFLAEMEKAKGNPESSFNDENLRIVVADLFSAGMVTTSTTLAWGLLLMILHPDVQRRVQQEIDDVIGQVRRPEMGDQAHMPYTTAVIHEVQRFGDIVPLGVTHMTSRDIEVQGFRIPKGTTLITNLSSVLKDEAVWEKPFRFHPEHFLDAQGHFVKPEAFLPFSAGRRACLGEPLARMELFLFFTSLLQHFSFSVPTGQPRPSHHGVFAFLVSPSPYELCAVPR
SMILES,"activity, negative = inhibition",AC50
N[C@H](Cn1ccc(=O)[nH]c1=O)C(=O)O,,3.98 µM (active)
CN1C[C@H](CO)C=C2c3cccc4[nH]cc(c34)C[C@@H]21,,0.126 µM (active)
Oc1ccc2c3c1O[C@@H]1c4[nH]c5c(c4C[C@@]4(O)[C@@H](C2)N(CC2CC2)CC[C@]314)C[C@]1(O)[C@@H]2Cc3ccc(O)c4c3[C@@]1(CCN2CC1CC1)[C@H]5O4,-4.66% (inactive),
CN(C)CC/C=C1\c2ccccc2Sc2ccc(Cl)cc21,,2.51 µM (active)
C[C@@]12CC[C@@H]3c4ccc(O)cc4C[C@H](CCCCCCCCCS(=O)CCCC(F)(F)C(F)(F)F)[C@H]3[C@@H]1CC[C@@H]2O (stereo not given in full),-5.58% (inactive),
COC(=O)C1(C)C=C2C(=C(C)C(=O)C2C)CN1 (stereo not given),-5.73% (inactive),
O=C1N[C@@]2(CN3CCC2CC3)C(=O)N1CN(Cc1ccccc1)c1ccccc1,2.51% [at 11.4 µM] (inactive),
C=C1[C@@H]2C[C@@]3([C@H]1O)[C@H]1C[C@@H]4[C@@]5(C)CC[C@H](O)[C@]4([C@H]1N(CC)C5)[C@H]3C[C@H]2O,-0.649% [at 25.6 µM] (inactive),
Cn1c(=O)c2[nH]cnc2n(C)c1=O.[CH2-][C@H](Cc1cccc2cc(C(=O)O)c(=O)oc12)OC.[Hg].[OH-],10.9% [at 11.4 µM] (inactive),
CC(C)C12CN3CC(C(C)C)(CN(C1)C3c1cccnc1)C2=O (stereo not given),-8.2% (inactive),
C[N+](C)(C)CCCCCC[N+](C)(C)C,-2.19% (inactive),
COC(=O)[C@@]1(Cc2ccc(F)cc2)[C@H]2c3cc(C(=O)N(C)C)[nH]c3C[C@H]2CN1C(=O)c1ccccc1,-16.4% (inactive),
FC(F)(F)c1nc2ccc(SSc3ccc4nc(C(F)(F)F)[nH]c4c3)cc2[nH]1,-8.27% [at 11.4 µM] (inactive),
CCn1c(O)c(C(c2ccccn2)c2c(O)n(CC)c(=S)[nH]c2=O)c(=O)[nH]c1=S,2.86% (inactive),
Cc1ccccc1OCCN=Cc1c(O)n(C)c(=O)n(C)c1=O,-8.35% (inactive),
CCOc1ccc(C2C(C#N)=C(N)Oc3c2c(=O)oc2ccccc32)cc1 (stereo not given),-8.83% (inactive),
CCOC(=O)c1cncn1[C@@H](C)c1ccccc1,-4.3% [at 25.6 µM] (inactive),
CC[C@@]1(c2ccc(N)cc2)CCC(=O)NC1=O,,inactive
COc1ccc2c(c1)C13CCCC[C@@H]1C(C2)N(C)CC3 (stereo not given in full),,3.98 µM (active)
c1csc(CN2CCCC3(CCNCC3)C2)n1,-11.9% (inactive),
N=C(N)c1ccc(-c2ccc(-c3ccc(C(=N)N)cc3)o2)cc1,11.8% [at 11.4 µM] (inactive),
COc1ccc2c3c([nH]c2c1)C(C)=NCC3,,3.98 µM (active)

SMILES,"activity, negative = inhibition",AC50
CC(=O)Nc1ccccc1C(=O)OCc1ccc(C(=O)c2ccccc2)cc1,0.604% (inactive),
Cc1cc(OCC(=O)OC(C)C)c2c3c(c(=O)oc2c1)CCCC3,-19.9% (inactive),
CN(C)C=C1C(=O)N(C2CCCCC2)C(=O)N(C2CCCCC2)C1=O,10.7% (inactive),
CCCCc1nc2ccccc2c(=O)n1-c1ccccc1[N+](=O)[O-],-22.1% (inactive),
CC[N+](CC)(CCCNC1=CC(=O)C(NCCC[N+](CC)(CC)Cc2ccccc2)=CC1=O)Cc1ccccc1,-11.7% (inactive),
O=S(=O)(c1ccccc1)N1CCCCC1c1cccnc1 (stereo not given),-14.3% (inactive),
CC(=O)O/C(=C1/C[C@H]2[C@@H]3CC=C4C[C@@H](OC(C)=O)CC[C@]4(C)[C@@H]3CC[C@]2(C)C1=O)C(F)(F)F,-5.95% [at 11.4 µM] (inactive),
O=C(O)CCCc1ccc(N(CCCl)CCCl)cc1,,inactive
CCCc1cc2c(n1Cc1cccc(Cl)c1)C(C)C1CN(C(=O)c3ccccc3)C(C)(C(=O)OC)C21 (stereo not given),,12.6 µM (active)
CN(C)C(=O)Oc1cc(OC(=O)N(C)C)cc([C@@H](O)CNC(C)(C)C)c1,,7.94 µM (active)
C=CCN1C[C@H](C)N([C@@H](c2ccccc2)c2ccc(C(=O)N(CC)CC)cc2)C[C@H]1C,-15.7% (inactive),
N#CCCCC[N+]12CN3CN(CN(C3)C1)C2,1.51% [at 11.4 µM] (inactive),
CC(=O)c1ccc2c(c1)N(CCCN(C)C)c1ccccc1S2,,2.51 µM (active)
NC(N)=NN=Cc1c(Cl)cccc1Cl,,10 µM (active)
C=CCN1CCC2(C)c3cc(O)ccc3C[C@H]1[C@H]2C,,7.94 µM (active) and 25.1 µM (active) and 631 nM (active)
CC(O)(CS(=O)(=O)c1cccc(C(F)(F)F)c1)C(=O)Nc1cccc(C(F)(F)F)c1 (stereo not given),-12.4% (inactive),
OC(Cn1c2ccccc2c2ccccc21)C[n+]1ccccc1 (stereo not given),,0.0126 µM (active)
COc1ccc(OCC(=O)Nc2ccc(Cl)cc2C(=O)c2ccccc2)cc1,-2.96% (inactive),
COc1ccc2c(c1)CN([C@H](C)[C@@H]1CC[C@@H]3[C@H]4CC[C@H]5C[C@@H](O)CC[C@@]5(C)[C@H]4CC[C@]31C)CO2,,3.16 µM (active)
CCC(=Nc1cc(OC)ccc1OC)c1c(O)[nH]c(=O)[nH]c1=O,-20% (inactive),
CC(=NCCN1CCOCC1)c1c(O)n(Cc2ccccc2)c(=O)[nH]c1=O,-0.802% (inactive),
CC[C@@H]1CN2CCc3cc(OC)c(OC)cc3[C@H]2C[C@@H]1C[C@@H]1NCCc2cc(OC)c(OC)cc21,3.48% (inactive),

SMILES,"activity, negative = inhibition",AC50
O=c1ccc2[nH]cc(C3=CCNCC3)c2[nH]1,,2.51 µM (active)
NCCc1ccc(O)cc1,-10.7% (inactive),
C[C@]1(O)CC[C@H]2[C@@H]3[C@@H](O)CC4=CC(=O)CC[C@@]4(C)[C@H]3CC[C@]21C,10.5% [at 11.4 µM] (inactive),
C(=C/c1ccccc1)/CN1CCN(CCOC(c2ccccc2)c2ccccc2)CC1,,5.01 µM (active)
Oc1ccc2c3c1O[C@H]1c4[nH]c5c(c4C[C@@]4(O)[C@@H](C2)N(CC2CC2)CC[C@]314)C[C@]1(O)[C@H]2Cc3ccc(O)c4c3[C@@]1(CCN2CC1CC1)[C@@H]5O4,-4.33% (inactive),
COc1ccc2c3c1O[C@@H]1C(=O)CC[C@@]4(O)[C@@H](C2)N(CC2CC2)CC[C@]314,,5.01 µM (active)
C[C@]12CC[C@@H]3[C@H](CCC4=CC(=O)CC[C@]43C)[C@]1(O)CC[C@@]2(O)C(=O)CO,16.3% [at 11.4 µM] (inactive),
O=C(O)CN1CCN(CC(=O)O)CC(=O)[O][Hg][O]C(=O)C1,,3.16 µM (active)
Cc1nc(N)sc1CCN,-0.208% (inactive),
Clc1ccccc1-c1cncnc1NCCc1cnc[nH]1,,3.98 µM (active)
COC(=O)N1CCC2(CCCN(C)C2)CC1,-15% (inactive),
CCCN[C@@H]1CCc2c(OC)cccc2[C@@H]1C,,0.251 µM (active)
Cc1cc(C)nc(NC2=NCCS2)n1,1.02% (inactive),
CC(=O)c1c(O)c(C)c(O)c(Cc2c(O)c3c(c(C(=O)/C=C\c4ccccc4)c2O)OC(C)(C)C=C3)c1O,-9.48% (inactive),
COC(=O)c1cc2c(cn1)[nH]c1ccccc12,-1.19% (inactive),
C1CCc2nnnn2CC1,-0.778% [at 25.6 µM] (inactive),
c1ccc2c(N3CCNCC3)cccc2c1,,15.8 µM (active)
C[C@H](c1ccccc1)N1CCN([C@@H](C)c2ccccc2)CC1,,0.0631 µM (active)
CCOC(=O)N(c1ccccc1)P1(=S)OCCO1,4.06% (inactive),
CCOP(=O)(OCC)C(NC(=O)C(Cl)Cl)C(Cl)(Cl)Cl (stereo not given),-4.39% (inactive),
NC[C@H](O)c1cc(O)c(O)cc1F,-1.75% (inactive),
C[C@@H]1OC=C2[C@@H](O)[C@H]3O[C@H]3C(=O)[C@@]23[C@H]1[C@H]1C2=C([C@@H](O)[C@H]4O[C@@H]4C2=O)[C@@H]3O[C@@H]1C,1.81% [at 11.4 µM] (inactive),

SMILES,"activity, negative = inhibition",AC50
N[C@@H]1C=CC=C(C(=O)O)C1,1.21% (inactive),
COc1ccc(C(=O)c2c(C)n(CCN3CCOCC3)c3cc(I)ccc23)cc1,6.13% (inactive),
CC(C)Oc1cccnc1N(C)C1CCN(Cc2ccccc2)CC1,,7.94 µM (active)
O=[N+]([O-])O[C@H]1CO[C@H]2[C@H]1OC[C@@H]2O[N+](=O)[O-],8.18% [at 25.6 µM] (inactive),
C[C@H]1CCCC=CC2C[C@H](O)C[C@@H]2[C@H](O)/C=C\C(=O)O1 (stereo not given in full),9.19% (inactive),
Oc1ccc2c3c1O[C@H]1c4[nH]c5ccccc5c4C[C@]4(O)[C@H](C2)N(CC2CC2)CC[C@@]314,,2.51 µM (active) and 631 nM (active)
CC(C)[C@@H]1CN[C@H](C(=O)O)[C@@H]1CC(=O)O,3.37% (inactive),
C=C[C@@H]1CN2CC[C@H]1C[C@H]2[C@H](O)c1ccnc2ccccc12,,3.98 µM (active)
O=C(Oc1ccccc1)N1CCC2(CCN(Cc3ccncc3)CC2)CC1,-7.62% (inactive),
CS(=N)(=O)CC[C@@H](N)C(=O)O (stereo not given in full),3.1% [at 25.6 µM] (inactive),
O=C(O)C(=O)Cc1ccc2c(c1)OCO2,-12.2% [at 11.4 µM] (inactive),
CN(C(=O)Cc1ccc(Cl)c(Cl)c1)[C@@H](CN1CCCC1)c1cccc(OCC(=O)O)c1,0.96% (inactive),
N#CC(C#N)=Cc1cc(O)c(O)c(O)c1,-3.79% (inactive),
C[C@H](CCC(=O)O)[C@H]1CC[C@]2(C)[C@@H]3C(=O)C[C@H]4C(C)(C)[C@@H](O)CC[C@]4(C)[C@H]3C(=O)C[C@@]12C,-4.73% [at 11.4 µM] (inactive),
C[N+]1(C)CCO[C@](O)(c2ccc(-c3ccc([C@]4(O)C[N+](C)(C)CCO4)cc3)cc2)C1,,inactive
N#Cc1ccc(CN2CC[C@@]3(CCCN(C(=O)Oc4ccccc4)C3)C2)cc1,,3.16 µM (active)
CC(C)[N+](C)(CCC(C(N)=O)(c1ccccc1)c1ccccc1)C(C)C,,3.98 µM (active)
Fc1ccc(CCNCc2ccc(Cl)c(Cl)c2)cc1,,0.398 µM (active)
CCN1CCC[C@@H](OC(=O)C(c2ccccc2)c2ccccc2)C1,,1.58 µM (active)
